What all share (conditions): mRNA level, 48 h; actives raise or lower the signal
Read-out in assay [1]: ABC Transporter (ABCC3), ABCC3 (gene 8714)
The experiment in a line: LTEA_HepaRG_ABCC3: Life Technologies and Expression Analysis (LTEA) Assay for ABC Transporter (ABCC3) using HepaRG (AID 2283462). In outline:
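HepaRG cells in serum-free induction medium were exposed for 48 h in duplicate to 8-point half-log concentrations topping at 100 uM in 0.5% DMSO. ABCC3 mRNA was measured by qRT-PCR normalized to ACTB, GAPDH and POLR2A, with bidirectional fitting versus DMSO.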

Read-out in assay [2]: ABC Transporter (ABCB11), ABCB11 (gene 8647)
The experiment in a line: LTEA_HepaRG_ABCB11: Life Technologies and Expression Analysis (LTEA) Assay for ABC Transporter (ABCB11) using HepaRG (AID 2283463). In outline:
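ABCB11 transcript levels are read by Fluidigm TaqMan qRT-PCR after 48 h chemical treatment of human HepaRG cells. Concentrations span 100 uM downward in half-log steps with 0.5% DMSO; gain or loss is fitted against DMSO controls.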

Read-out in assay [3]: ABC Transporter (ABCC2), ABCC2 (gene 1244)
The experiment in a line: LTEA_HepaRG_ABCC2: Life Technologies and Expression Analysis (LTEA) Assay for ABC Transporter (ABCC2) using HepaRG (AID 2283464). In outline:
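HepaRG cells were plated 48 h, switched to serum-free induction medium, then exposed in duplicate for 48 h to 8 concentrations (top 100 uM, half-log steps, 0.5% DMSO). ABCC2 mRNA was measured by qRT-PCR normalized to ACTB/GAPDH/POLR2A; bidirectional fitting versus DMSO.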

Read-out in assay [4]: Broad substrate specificity ATP-binding cassette transporter ABCG2 (Homo sapiens) (UniProt Q9UNQ0)
The experiment in a line: LTEA_HepaRG_ABCG2: Life Technologies and Expression Analysis (LTEA) Assay for ABC Transporter (ABCG2) using HepaRG (AID 2283465). Put shortly:
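Read-out is ABCG2 mRNA induction or loss quantified by qRT-PCR after 48 h chemical treatment of human HepaRG cells, normalized to three housekeeping genes. Concentrations reached 100 uM top in half-log steps; fitting was bidirectional against 0.5% DMSO.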

Read-out in assay [5]: ATP-citrate lyase (ACLY), ACLY (gene 47)
Nature of the assay: LTEA_HepaRG_ACLY: Life Technologies and Expression Analysis (LTEA) Assay for ATP-citrate lyase (ACLY) using HepaRG (AID 2283466). Put shortly:
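HepaRG, 48 h exposure, 8-pt half-log dilutions (top 100 uM), 0.5% DMSO. Readout: ACLY mRNA, TaqMan qRT-PCR, housekeeping-normalized (ACTB/GAPDH/POLR2A). Bidirectional curve fit vs DMSO.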

Read-out in assay [6]: Peroxisomal acyl-coenzyme A oxidase 1 (ACOX1) gene, ACOX1 (gene 51)
Nature of the assay: LTEA_HepaRG_ACOX1: Life Technologies and Expression Analysis (LTEA) Assay for Peroxisomal acyl-coenzyme A oxidase 1 (ACOX1) gene using HepaRG (AID 2283467). Put shortly: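 Measured by qRT-PCR against three housekeeping genes: ACOX1 transcript change in human HepaRG cells after 48 h dosing. Concentrations ran up to 100 uM in half-log steps. Curves were fitted bidirectionally relative to 0.5% DMSO.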

Read-out in assay [7]: Alkaline Phosphatase, Placental (ALPP) gene, ALPP (gene 250)
Nature of the assay: LTEA_HepaRG_ALPP: Life Technologies and Expression Analysis (LTEA) Assay for Alkaline Phosphatase, Placental (ALPP) gene using HepaRG (AID 2283468). Put shortly:
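Differentiated human HepaRG cells were plated and cultured 48 h, then exposed in duplicate for 48 h in serum-free induction medium to eight half-log concentrations from 100 uM in 0.5% DMSO. ALPP mRNA was measured by TaqMan qRT-PCR, normalized to ACTB, GAPDH, POLR2A.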

Read-out in assay [8]: Bcl-2 (BAX) gene, BAX (gene 581)
Nature of the assay: LTEA_HepaRG_BAX: Life Technologies and Expression Analysis (LTEA) Assay for Bcl-2 (BAX) gene using HepaRG (AID 2283470). In outline: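 Concentration-response endpoint fitted in both directions relative to 0.5% DMSO vehicle. Human HepaRG cultures receive test chemicals for 48 h at up to 100 uM; BAX mRNA is quantified by qRT-PCR against housekeeping genes.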

Read-out in assay [9]: Alpha-fetoprotein (AFP) gene, AFP (gene 174)
Nature of the assay: LTEA_HepaRG_AFP: Life Technologies and Expression Analysis (LTEA) Assay for Alpha-fetoprotein (AFP) gene using HepaRG (AID 2283472). Put shortly:
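After a 48 h plating period, cells are moved to serum-free induction medium and dosed in duplicate (100 uM maximum, half-log dilutions, 0.5% DMSO) for another 48 h. Total RNA goes to TaqMan qRT-PCR; AFP signal is housekeeping-normalized.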

Read-out in assay [10]: BCL2L11 (gene 10018)
The experiment in a line: LTEA_HepaRG_BCL2L11: Life Technologies and Expression Analysis (LTEA) Assay for Bcl-2 (BCL2L11) gene using HepaRG (AID 2283473). In outline:
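Differentiated human HepaRG cells in serum-free induction medium were exposed in duplicate for 48 h to eight concentrations (top 100 uM, half-log steps, 0.5% DMSO). BCL2L11 mRNA was quantified by TaqMan qRT-PCR, normalized to ACTB/GAPDH/POLR2A, bidirectional fit versus DMSO.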

Read-out in assay [11]: Apolipoprotein A-V (APOA5) gene, APOA5 (gene 116519)
Nature of the assay: LTEA_HepaRG_APOA5: Life Technologies and Expression Analysis (LTEA) Assay for Apolipoprotein A-V (APOA5) gene using HepaRG (AID 2283474). Put shortly:
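Differentiated human HepaRG cells were exposed in duplicate for 48 h to eight half-log concentrations from 100 uM in 0.5% DMSO. APOA5 mRNA was quantified by TaqMan qRT-PCR, normalized to ACTB, GAPDH and POLR2A, and fitted bidirectionally against DMSO.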

Read-out in assay [12]: Bcl-2 (BID) gene, BID (gene 637)
The experiment in a line: LTEA_HepaRG_BID: Life Technologies and Expression Analysis (LTEA) Assay for Bcl-2 (BID) gene using HepaRG (AID 2283476). Put shortly: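 Gain or loss of BID expression is fitted relative to 0.5% DMSO vehicle. Human HepaRG liver cells received a 48 h chemical exposure over an eight-point concentration range.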

Read-out in assay [13]: Caspase-3 (Homo sapiens) (UniProt P42574)
The experiment in a line: LTEA_HepaRG_CASP3: Life Technologies and Expression Analysis (LTEA) Assay for cysteine-aspartic acid protease (CASP3) using HepaRG (AID 2283477). Put shortly: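 Differentiated human HepaRG cells in serum-free induction medium were exposed 48 h to 8-point half-log concentrations from 100 uM (0.5% DMSO vehicle). CASP3 mRNA was measured by qRT-PCR, normalised to ACTB, GAPDH and POLR2A, with bidirectional fitting against DMSO.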

Read-out in assay [14]: Cytochrome P450 (CYP24A1), CYP24A1 (gene 1591)
Nature of the assay: LTEA_HepaRG_CYP24A1: Life Technologies and Expression Analysis (LTEA) Assay for Cytochrome P450 (CYP24A1) using HepaRG (AID 2283478). Put shortly: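 Differentiated HepaRG cells, pre-cultured 48 h, were exposed in duplicate for 48 h in serum-free induction medium to 8 half-log concentrations (top 100 uM, 0.5% DMSO). CYP24A1 mRNA was quantified by TaqMan qRT-PCR, normalized to ACTB/GAPDH/POLR2A, fitted bidirectionally versus DMSO.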

Read-out in assay [15]: Cytochrome P450 (CYP1A2), CYP1A2 (gene 1544)
The experiment in a line: LTEA_HepaRG_CYP1A2: Life Technologies and Expression Analysis (LTEA) Assay for Cytochrome P450 (CYP1A2) using HepaRG (AID 2283479). Put shortly: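 Differentiated human HepaRG cells in serum-free induction medium were exposed in duplicate for 48 h to 8-point half-log concentrations up to 100 uM in 0.5% DMSO. CYP1A2 mRNA measured by qRT-PCR, normalized to ACTB, GAPDH, POLR2A; bidirectional fit vs DMSO.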

Read-out in assay [16]: cysteine-aspartic acid protease (CASP8), CASP8 (gene 841)
Nature of the assay: LTEA_HepaRG_CASP8: Life Technologies and Expression Analysis (LTEA) Assay for cysteine-aspartic acid protease (CASP8) using HepaRG (AID 2283480). Put shortly:
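HepaRG, 48 h exposure, duplicate wells; 8 conc, half-log from 100 uM, 0.5% DMSO. Serum-free induction medium. CASP8 mRNA by TaqMan qRT-PCR, norm. ACTB/GAPDH/POLR2A; gain/loss fitted vs DMSO.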

Read-out in assay [17]: Bcl-2 (BAD) gene, BAD (gene 572)
The experiment in a line: LTEA_HepaRG_BAD: Life Technologies and Expression Analysis (LTEA) Assay for Bcl-2 (BAD) gene using HepaRG (AID 2283469). Put shortly: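 BAD transcript change, measured by qRT-PCR against three housekeeping genes and fitted in both directions relative to 0.5% DMSO, after 48 h chemical treatment of human HepaRG liver cells at concentrations up to 100 uM.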

Read-out in assay [18]: adenosine kinase (ADK) gene, ADK (gene 132)
The experiment in a line: LTEA_HepaRG_ADK: Life Technologies and Expression Analysis (LTEA) Assay for adenosine kinase (ADK) gene using HepaRG (AID 2283471). Put shortly:
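Read-out is ADK transcript level measured by qRT-PCR and normalised to three housekeeping genes. Cells are human HepaRG, dosed for 48 h at up to 100 uM in 0.5% DMSO. Gain or loss of signal is fitted against DMSO controls.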

Read-out in assay [19]: Apoptosis regulator Bcl-2 (Homo sapiens) (UniProt P10415)
The experiment in a line: LTEA_HepaRG_BCL2: Life Technologies and Expression Analysis (LTEA) Assay for Bcl-2 gene using HepaRG (AID 2283475). In outline:
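Expression change of BCL2 mRNA in HepaRG after 48 h dosing, quantified by TaqMan qRT-PCR against three endogenous controls. Concentration-response used eight points up to 100 uM, vehicle 0.5% DMSO.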

The source made the active and inactive calls. The calls were made as follows: active = hit-call score of the fitted dose curve at least 0.9, where 1 is the maximum; inactive = score below 0.9.

Chain of Apoptosis regulator Bcl-2 (Homo sapiens) (P10415 whole entry, looked up): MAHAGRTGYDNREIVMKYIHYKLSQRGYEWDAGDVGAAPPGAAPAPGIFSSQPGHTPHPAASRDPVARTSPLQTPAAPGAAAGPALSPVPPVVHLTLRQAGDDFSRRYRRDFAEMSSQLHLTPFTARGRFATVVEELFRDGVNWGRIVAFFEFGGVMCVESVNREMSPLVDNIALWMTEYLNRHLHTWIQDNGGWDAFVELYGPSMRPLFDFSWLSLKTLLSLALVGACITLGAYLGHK
Chain of Broad substrate specificity ATP-binding cassette transporter ABCG2 (Homo sapiens) (Q9UNQ0 whole entry, looked up): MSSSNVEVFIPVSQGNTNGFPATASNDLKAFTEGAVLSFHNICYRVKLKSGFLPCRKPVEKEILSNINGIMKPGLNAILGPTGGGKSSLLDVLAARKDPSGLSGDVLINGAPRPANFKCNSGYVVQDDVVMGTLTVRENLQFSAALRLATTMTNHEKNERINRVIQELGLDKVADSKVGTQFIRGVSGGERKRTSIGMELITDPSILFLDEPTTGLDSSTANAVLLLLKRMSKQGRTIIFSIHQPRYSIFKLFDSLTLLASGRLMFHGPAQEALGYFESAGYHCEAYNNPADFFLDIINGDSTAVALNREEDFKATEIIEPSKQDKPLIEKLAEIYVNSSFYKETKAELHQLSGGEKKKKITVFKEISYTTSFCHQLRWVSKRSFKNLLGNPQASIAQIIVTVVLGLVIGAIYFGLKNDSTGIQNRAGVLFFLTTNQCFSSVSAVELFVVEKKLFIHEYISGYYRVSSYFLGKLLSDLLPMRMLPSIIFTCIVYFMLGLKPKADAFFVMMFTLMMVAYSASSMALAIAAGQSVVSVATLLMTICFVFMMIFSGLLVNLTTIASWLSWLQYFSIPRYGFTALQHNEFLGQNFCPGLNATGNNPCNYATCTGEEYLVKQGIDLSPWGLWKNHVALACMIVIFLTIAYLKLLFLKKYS
Chain of Caspase-3 (Homo sapiens) (P42574 whole entry, looked up): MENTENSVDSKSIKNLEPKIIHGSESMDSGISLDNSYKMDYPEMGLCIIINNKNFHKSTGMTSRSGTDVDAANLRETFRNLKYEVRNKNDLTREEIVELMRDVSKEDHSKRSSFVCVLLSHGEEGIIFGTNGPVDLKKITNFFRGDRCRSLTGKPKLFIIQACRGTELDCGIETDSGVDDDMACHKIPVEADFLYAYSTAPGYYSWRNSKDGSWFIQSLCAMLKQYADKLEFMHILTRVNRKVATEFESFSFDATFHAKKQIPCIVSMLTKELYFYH

One may read the AC50 as the concentration at which the activity in the assay is half-maximal. As to `CC(C)CC(C)O` (stereo not drawn), the call in assay [1], in assay [2], in assay [3], in assay [4], in assay [5] and in assay [6] was inactive. Moreover, the compound was called inactive in assay [7], in assay [8], in assay [9], in assay [10], in assay [11] and in assay [12]. The outcome in [13], in assay [14] and in [16] was inactive. Besides, the AC50 in [15] was 50 µM (active).

For `NC(=O)N(O)[C@@H]1COc2cc(OCc3ccccc3)ccc21`, the compound was called inactive in assay [1], in assay [2], in assay [4], in assay [5], in assay [6] and in assay [7]. For the same compound, the compound was classed as inactive in assay [17], in assay [8], in assay [18], in [9], in assay [10] and in assay [19]. Also, the compound was classed as inactive in [12], in [13], in assay [14] and in assay [16]. Besides, the AC50 in [15] is 50 µM (active).

In the case of `OC(Cn1cncn1)(Cn1cncn1)c1ccc(F)cc1F`, the outcome in assay [1], in assay [2], in [3], in assay [4], in [5] and in assay [6] was inactive. Further, the result in assay [7], in assay [8], in assay [9], in assay [10], in assay [19] and in [12] was inactive. Moreover, the compound was called inactive in assay [13], in assay [14], in assay [15] and in [16].

`c1ccc2ncccc2c1`: the call in assay [1], in assay [2], in assay [3], in assay [4], in assay [5] and in assay [6] was inactive. Besides, the compound was classed as inactive in assay [7], in assay [8], in [18], in assay [9], in [10] and in assay [19]. Moreover, the compound was called inactive in assay [12], in assay [13], in assay [14], in assay [15] and in [16].

For the compound `Nc1ccn([C@@H]2O[C@H](CO)[C@@H](O)[C@@H]2O)c(=O)n1`, the result in [1], in [2], in [4], in assay [5], in assay [6] and in assay [7] was inactive. Besides, the call in assay [17], in assay [8], in assay [18], in assay [9], in [10] and in assay [19] was inactive. Moreover, the result in assay [12], in assay [13], in assay [14], in assay [15] and in assay [16] was inactive.

For the origin of these results see PubChem BioAssay (EPA / NIEHS).
